Assay results published in PubChem BioAssay (NCI).
Where “and” joins values, the source holds several entries; their conditions need not be identical. Equal entries are not always repeated. The panel holds about 83,000 compounds, 20% with a hit somewhere; the sample as a whole holds those more often.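 A percent growth of 40 corresponds to 60% growth inhibition; 0 means no net growth; -100 means all cells died. Active threshold: below 10.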 Calls of active or inactive are those of the source.

Key:
Experiment in all cases: NCI-60 one-dose screen, 48 h (100 = growth as untreated, 0 = no growth, -100 = all killed)
SK-MEL-2 melanoma = tested on: SK-MEL-2 melanoma
SN12C renal = tested on: SN12C renal
UO-31 renal = tested on: UO-31 renal
TK-10 renal = tested on: TK-10 renal
ACHN renal = tested on: ACHN renal
CAKI-1 renal = tested on: CAKI-1 renal
A498 renal = tested on: A498 renal
HL-60(TB) leukemia = tested on: HL-60(TB) leukemia
MOLT-4 leukemia = tested on: MOLT-4 leukemia
RPMI-8226 leukemia = tested on: RPMI-8226 leukemia

Measured: growth

COc1cccc2c1cc([N+](=O)[O-])c1c(C(=O)O)cc3c(c12)OCO3
inactive: SK-MEL-2 melanoma; 10 µM unless noted 94.4% and 104% | SN12C renal; 10 µM unless noted 65.1% and 113% | UO-31 renal; 10 µM unless noted 76.5% and 87.8% | TK-10 renal; 10 µM 30.8% and 99.6% | ACHN renal; 10 µM unless noted 39.1% and 96.1% | A498 renal; 10 µM unless noted 87.2% and 107% | HL-60(TB) leukemia; 10 µM unless noted 41.6% and 79.4% | MOLT-4 leukemia; 10 µM unless noted 35.7% and 95.9% | RPMI-8226 leukemia; 10 µM unless noted 89.1% and 82.3%
9.19% (active) and 88% (inactive): CAKI-1 renal; 10 µM unless noted
active: TK-10 renal; 100 µM -10.4% and -42.6%

CO[C@H](/C(C)=C/C=C/C(C)=C/c1coc(C)n1)[C@H](C)[C@H]1C[C@@H](O)[C@@]2(C)O[C@H]2/C=C/[C@@H](C)[C@@H]2C[C@@H](CC(=O)O2)C[C@H]2O[C@@H]2C(=O)O1
inactive: SK-MEL-2 melanoma; 10 µM unless noted 51.4% | SN12C renal; 10 µM unless noted 48.7% | UO-31 renal; 10 µM unless noted 20.7% | TK-10 renal; 10 µM 37.2% | CAKI-1 renal; 10 µM unless noted 15% | A498 renal; 10 µM unless noted 26.1%
active: ACHN renal; 10 µM unless noted -10.3% | HL-60(TB) leukemia; 10 µM unless noted -36.9% | MOLT-4 leukemia; 10 µM unless noted 9.7% | RPMI-8226 leukemia; 10 µM unless noted -14.5%

Oc1cc[c]([Hg][Cl])cc1
inactive: SK-MEL-2 melanoma; 10 µM unless noted 70.2% | SN12C renal; 10 µM unless noted 98.9% | UO-31 renal; 10 µM unless noted 100% | TK-10 renal; 10 µM 110% | ACHN renal; 10 µM unless noted 99% | CAKI-1 renal; 10 µM unless noted 110% | A498 renal; 10 µM unless noted 107% | HL-60(TB) leukemia; 10 µM unless noted 102% | MOLT-4 leukemia; 10 µM unless noted 65.2% | RPMI-8226 leukemia; 10 µM unless noted 91.2%

c1ccc2c(c1)[nH]c1c2cc[n+]2cc3c(cc12)CCCC3
inactive: HL-60(TB) leukemia; 10 µM unless noted 13.5%

Cc1c(N)nc([C@H](CC(N)=O)NC[C@H](N)C(N)=O)nc1C(=O)N[C@H](C(=O)N[C@H](C)[C@@H](O)[C@H](C)C(=O)N[C@H](C(=O)NCCc1nc(-c2nc(C(=O)NCCC[S+](C)C)cs2)cs1)[C@@H](C)O)C(OC1OC(CO)C(O)C(O)C1OC1OC(CO)C(O)C(OC(N)=O)C1O)c1cnc[nH]1 (stereo partly specified)
42.4% (inactive) and -73.8% (active): TK-10 renal; 25 µM
active: ACHN renal; 10 µM unless noted -6.04% [2.5 µM]
inactive: SK-MEL-2 melanoma; 10 µM unless noted 125% [2.5 µM] | SN12C renal; 10 µM unless noted 52.2% [2.5 µM] | UO-31 renal; 10 µM unless noted 39.9% [2.5 µM] | TK-10 renal; 2.5 µM 89.5% | CAKI-1 renal; 10 µM unless noted 26.4% [2.5 µM] | A498 renal; 10 µM unless noted 84.1% [2.5 µM] | HL-60(TB) leukemia; 10 µM unless noted 81.8% [2.5 µM] | MOLT-4 leukemia; 10 µM unless noted 67.1% [2.5 µM] | RPMI-8226 leukemia; 10 µM unless noted 76.4% [2.5 µM]

CC[C@@]1(O)C[C@H](OC2CC(N(C)C)C(O)C(C)O2)c2c(O)c3c(c(O)c2[C@H]1OC1CC(N(C)C)C(O)C(C)O1)C(=O)c1cccc(O)c1C3=O (stereo partly specified)
active: SK-MEL-2 melanoma; 10 µM unless noted -54.5% | UO-31 renal; 10 µM unless noted -33.9% | TK-10 renal; 10 µM -24.9% | ACHN renal; 10 µM unless noted -31% | CAKI-1 renal; 10 µM unless noted -9.18% | A498 renal; 10 µM unless noted -68% | HL-60(TB) leukemia; 10 µM unless noted -34.3% | MOLT-4 leukemia; 10 µM unless noted -10.5% | RPMI-8226 leukemia; 10 µM unless noted -50.6%
inactive: SN12C renal; 10 µM unless noted 11.4%

CC(=O)O[C@H]1C[C@@H]2OC3C=C(C)CCC3(C)[C@@]1(C)[C@@]21CO1 (stereo partly specified)
active: SK-MEL-2 melanoma; 10 µM unless noted -72.2% and -53.9% | SN12C renal; 10 µM unless noted -9.69% and 0.846% | UO-31 renal; 10 µM unless noted -5.32% and -11.9% | TK-10 renal; 10 µM -18.9% and -20.4% | ACHN renal; 10 µM unless noted -34.8% and -29.9% | CAKI-1 renal; 10 µM unless noted -16.9% and -24.9% | A498 renal; 10 µM unless noted -38.7% | HL-60(TB) leukemia; 10 µM unless noted -42% | MOLT-4 leukemia; 10 µM unless noted -15.6% and -30.2% | RPMI-8226 leukemia; 10 µM unless noted -16.3% and -26.9%

NCCc1ccc(OCc2ccccc2)c(OCc2ccccc2)c1
inactive: SK-MEL-2 melanoma; 10 µM unless noted 87.4% | SN12C renal; 10 µM unless noted 86.6% | UO-31 renal; 10 µM unless noted 51.2% | TK-10 renal; 10 µM 107% | ACHN renal; 10 µM unless noted 71.1% | CAKI-1 renal; 10 µM unless noted 81.6% | A498 renal; 10 µM unless noted 79% | HL-60(TB) leukemia; 10 µM unless noted 51.4% | MOLT-4 leukemia; 10 µM unless noted 78.1% | RPMI-8226 leukemia; 10 µM unless noted 69.7%

CCCCCCCCCCCC1CCCC(C)N1 (stereo unspecified)
active: SK-MEL-2 melanoma; 10 µM unless noted -7.27% | HL-60(TB) leukemia; 10 µM unless noted -45.8% | RPMI-8226 leukemia; 10 µM unless noted -34.7%
inactive: SN12C renal; 10 µM unless noted 75.3% | UO-31 renal; 10 µM unless noted 29% | ACHN renal; 10 µM unless noted 77.8% | CAKI-1 renal; 10 µM unless noted 86.6% | A498 renal; 10 µM unless noted 95.8% | MOLT-4 leukemia; 10 µM unless noted 14.1%

COC1=C(C)C(=O)C2=C(C1=O)C(CO)N1C(C#N)C3CC4C(C1C2N1CCOC41)N3C (stereo unspecified)
inactive: SN12C renal; 10 µM unless noted 19.8%
active: SK-MEL-2 melanoma; 10 µM unless noted -58.4% | TK-10 renal; 10 µM -28.8% | ACHN renal; 10 µM unless noted -9.01% | CAKI-1 renal; 10 µM unless noted -23.1% | A498 renal; 10 µM unless noted -67.7% | HL-60(TB) leukemia; 10 µM unless noted -33.9% | MOLT-4 leukemia; 10 µM unless noted -2.61% | RPMI-8226 leukemia; 10 µM unless noted -41.3%

COc1ccccc1/C=C(/C)[N+](=O)[O-]
0.614% (active) and 118% (inactive): RPMI-8226 leukemia; 10 µM unless noted
inactive: SK-MEL-2 melanoma; 10 µM unless noted 94.8% and 85.9% | SN12C renal; 10 µM unless noted 32.9% and 99.3% | UO-31 renal; 10 µM unless noted 78.7% and 83.1% | TK-10 renal; 10 µM 75.2% and 95% | ACHN renal; 10 µM unless noted 71.1% and 107% | CAKI-1 renal; 10 µM unless noted 85.8% and 95.1% | A498 renal; 10 µM unless noted 99.1% and 118% | HL-60(TB) leukemia; 10 µM unless noted 30.7% and 92.7% | MOLT-4 leukemia; 10 µM unless noted 13.9% and 102%

Cc1cc(N=Nc2ccccc2C)ccc1N
inactive: SK-MEL-2 melanoma; 10 µM unless noted 127% | SN12C renal; 10 µM unless noted 28.9% | UO-31 renal; 10 µM unless noted 19.3% | TK-10 renal; 10 µM 124% | ACHN renal; 10 µM unless noted 85.3% | CAKI-1 renal; 10 µM unless noted 54.7% | MOLT-4 leukemia; 10 µM unless noted 29.3% | RPMI-8226 leukemia; 10 µM unless noted 17.5%
active: HL-60(TB) leukemia; 10 µM unless noted 8.96%

CN1CCN(c2ccc([N+](=O)[O-])c3no[n+]([O-])c23)CC1
active: SK-MEL-2 melanoma; 10 µM unless noted -80.5% | SN12C renal; 10 µM unless noted -63.9% | UO-31 renal; 10 µM unless noted -48.4% | TK-10 renal; 10 µM -95.4% | ACHN renal; 10 µM unless noted -84% | CAKI-1 renal; 10 µM unless noted -75.2% | A498 renal; 10 µM unless noted -34.8% | HL-60(TB) leukemia; 10 µM unless noted -42.4% | MOLT-4 leukemia; 10 µM unless noted -46% | RPMI-8226 leukemia; 10 µM unless noted -36.6%

O=C(O)c1ccccc1.[Ag]
inactive: HL-60(TB) leukemia; 10 µM unless noted 113%

CC[C@@]1(O)C(=O)OCc2c1cc1n(c2=O)Cc2cc3ccccc3nc2-1
active: SK-MEL-2 melanoma; 10 µM unless noted -20.7% | UO-31 renal; 10 µM unless noted -59.6% | TK-10 renal; 10 µM -8.5% | ACHN renal; 10 µM unless noted -72.6% | CAKI-1 renal; 10 µM unless noted -37.9% | A498 renal; 10 µM unless noted -77.4% | MOLT-4 leukemia; 10 µM unless noted -17.4% | RPMI-8226 leukemia; 10 µM unless noted -39.7%
inactive: SN12C renal; 10 µM unless noted 13.5%

S=C(SSC(=S)N1CCCCC1)N1CCCCC1
active: SK-MEL-2 melanoma; 100 µM 2.78% | SN12C renal; 100 µM -42.3% | UO-31 renal; 100 µM -12.3% | TK-10 renal; 100 µM -61.8% | ACHN renal; 100 µM -51% | CAKI-1 renal; 100 µM -77.7% | MOLT-4 leukemia; 100 µM 0.424% | RPMI-8226 leukemia; 100 µM -44.7%
inactive: SK-MEL-2 melanoma; 10 µM 102% | SN12C renal; 10 µM 96.1% | UO-31 renal; 10 µM 102% | TK-10 renal; 10 µM 109% | ACHN renal; 10 µM 106% | CAKI-1 renal; 10 µM 95.6% | A498 renal; 10 µM 105% | A498 renal; 100 µM 72.4% | HL-60(TB) leukemia; 10 µM 86.4% | HL-60(TB) leukemia; 100 µM 14.7% | MOLT-4 leukemia; 10 µM 85% | RPMI-8226 leukemia; 10 µM 105%

Oc1ccc(Cl)cc1Sc1cc(Cl)ccc1O
inactive: HL-60(TB) leukemia; 10 µM unless noted 81.8%
